Drawing on PubChem BioAssay AID493170 (National Center for Advancing Translational Sciences (NCATS), 2011), this text covers Potency for 39 compounds.

Records with an inconclusive call do not appear. A call without a number means that no potency is given here. The source made the active and inactive calls. The call rests on the fitted dose curve; in most records, active means well fitted inhibition curve with a large enough effect; inconclusive means small, poorly fitted or top-dose-only effect, or effect the other way; inactive means flat fitted curve, though single readings scatter.
Potency means the concentration at half of the fitted maximal effect.

Chain of Ubiquitin carboxyl-terminal hydrolase 2 (Homo sapiens) (O75604 whole entry, looked up): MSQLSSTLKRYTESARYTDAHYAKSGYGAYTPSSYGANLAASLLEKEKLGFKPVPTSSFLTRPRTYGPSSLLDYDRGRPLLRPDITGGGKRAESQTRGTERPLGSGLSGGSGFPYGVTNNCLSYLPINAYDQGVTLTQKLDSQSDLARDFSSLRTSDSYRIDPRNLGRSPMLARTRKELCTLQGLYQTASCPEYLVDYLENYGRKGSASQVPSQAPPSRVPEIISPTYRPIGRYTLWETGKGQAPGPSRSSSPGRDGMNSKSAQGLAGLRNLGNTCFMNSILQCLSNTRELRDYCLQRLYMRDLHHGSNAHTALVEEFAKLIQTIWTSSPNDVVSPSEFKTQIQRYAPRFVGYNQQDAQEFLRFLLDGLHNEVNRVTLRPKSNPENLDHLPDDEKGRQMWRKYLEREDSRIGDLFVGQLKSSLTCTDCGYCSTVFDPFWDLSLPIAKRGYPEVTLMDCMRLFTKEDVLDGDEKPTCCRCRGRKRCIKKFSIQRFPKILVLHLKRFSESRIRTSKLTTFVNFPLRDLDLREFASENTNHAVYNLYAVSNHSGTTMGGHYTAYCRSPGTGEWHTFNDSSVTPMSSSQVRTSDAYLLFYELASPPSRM

The target of the experiment is Ubiquitin carboxyl-terminal hydrolase 2 (Homo sapiens) (UniProt O75604). In words: Ub-rhodamine 110 based assay for inhibitors Ubiquitin-specific Protease USP2a. Further: nearly all actives have a fitted effect of over 50% in size. The settings on record: USP2a Ub-rhodamine110 cleavage, fluorescence; series mostly up to 38.3 µM. The method, boiled down:
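Kinetic fluorescence (485/531 nm) read each minute over 7 min after adding Ub-Rhod110 (150 nM final) to USP2a (5 nM final). The enzyme had 30 min RT exposure to compounds beforehand in Tris pH 8.0 buffer with CaCl2, CHAPS and beta-ME.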
Regarding `NS(=O)(=O)c1ccc(NC(=O)/C=C/c2cn(-c3ccccc3)nc2-c2cccc(Cl)c2)cc1`, the Potency is 8.91 µM (active).

As to `CNc1nc(OCCNC(=O)Nc2ccccc2)nc(N2CCOCC2)n1`, the Potency entry was “inactive”. As for `O=C(NCCC1=CCCCC1)C1CCCN(S(=O)(=O)c2cnc[nH]2)C1` (centres undefined), the entry is “inactive”; as for `CCOC(=O)N1CCN(C(=O)c2cc3c(ccc4ccccc43)oc2=O)CC1`, “inactive”; as for `O=C(O)C1CCN1C1CCCCC1` (centres undefined), “inactive”. The figure for `Cc1ccc(CSC2=Nc3ccccc3C3=NC(CC(=O)NCc4ccco4)C(=O)N23)cc1` (centres undefined) is 8.91 µM (active); for `C=CCNCCOCCOc1ccccc1-c1ccccc1` it is “inactive”; for `COC(=O)c1ccc(NC(=O)CSC2=Nc3ccccc3C3CC=NN23)cc1` (centres undefined) it is “inactive”.

For `Cc1cccc(N2CCN(C(=O)CCc3nc4ccccc4[nH]3)CC2C)c1` (centres undefined), the Potency entry is “inactive”. The entry for `CC(C)(C)C1CCC(=NNC(=O)CN(c2ccccc2)S(C)(=O)=O)CC1` (centres undefined) is “inactive”; for `O=C(NCCOC(=O)c1ccccc1C(=O)OCCNC(=O)c1cccnc1)c1cccnc1` it is “inactive”; for `COC(=O)c1c(NC(=O)c2cccnc2)sc(C)c1C` it is “inactive”. Consider `COc1cccc(N2C(=O)C3CCCN3C2c2ccc(N(C)C)cc2)c1` (centres undefined), for which the Potency entry is “inactive”. Take `O=C(CCNc1cccc(Cl)c1)c1ccco1`: the Potency result is “inactive”.

Regarding `COc1ccc(NC(=O)CSc2nc3sc(C)cc3c(=O)n2C)c(OC)c1`, the Potency result is “inactive”.

As for `COC(=O)c1[nH]c2cc(OC)ccc2c1N`, the Potency result was “inactive”. Take `CC[C@]12c3[nH]c4cc(-c5ccco5)ccc4c3CCN1C(=O)[C@@H](CC(=O)NC/C=C(\C)CCC=C(C)C)C[C@@H]2C(=O)N1CCN(C(=O)C2CC2)CC1`: the Potency entry is “inactive”. The entry for `COc1cccc(/C=N/n2c(SC)nnc2-c2ccccc2)c1O` is “inactive”; for `O=C(C1CCCN(S(=O)(=O)c2cccc3cccnc23)C1)N1CCN(c2ccccc2F)CC1` (centres undefined) it is “inactive”. As to `O=C(CC(C(=O)O)C1CCCO1)NCCc1ccc2c(c1)OCO2` (centres undefined), the Potency result is “inactive”. The entry for `CC(CN1CCCCC1)OC(=O)c1ccc(Cl)cc1` (centres undefined) is “inactive”; for `CCCn1c(C)cc(C)c(C#N)c1=O` it is “inactive”; for `CCN(CC)c1ccc2nc3ccccc3[n+](CC)c2c1` it is “inactive”. Consider `COCc1c(C(=O)OCC(=O)c2c(N)n(CC(C)C)c(=O)n(C)c2=O)oc2ccccc12`, for which the Potency result is “inactive”. Regarding `Cc1ccc(NC(=O)CSc2nnc(COc3ccc(C#N)cc3)n2-c2ccccc2)cc1C`, the Potency result is “inactive”. Regarding `C=C1c2c(Cl)ccc(O)c2C(O)=C2C(=O)[C@]3(O)C(O)=C(C(N)=O)C(=O)[C@@H](N(C)C)[C@@H]3[C@@H](O)C12` (some centres undefined), the Potency was 6.31 µM (active).

As to `CCN1C(=O)C(NC(C)=O)c2cc(OC)ccc21` (centres undefined), the Potency result was “inactive”. For `CCN1C(=O)CSc2ccc(C(=O)NC3CCCCC3)cc21`, the Potency result is “inactive”. Turning to `C=CC[C@@H](CC(=O)N(CCO)Cc1ccccc1)C(=O)NCCOC(=O)[C@H](CC=C)CC(=O)OC(C)(C)C`, the Potency entry was “inactive”.

As to `CCc1ccc([C@@H]2CC=C(C(=O)O)[C@H](c3ccc(C(C)(C)C)cc3)N2S(=O)(=O)c2ccc(C)cc2)cc1`, the Potency was 10 µM (active). The entry for `O=C(Nc1cccc(S(=O)(=O)N2CCCC2)c1)c1cncc(Br)c1` is “inactive”. Turning to `CCN(Cc1ccncc1)C(=O)c1cccs1`, the Potency result is “inactive”. In the case of `CNc1cccccc1=S`, the Potency was 10 µM (active). The entry for `C[C@@H]1CN([C@@H](C)CO)C(=O)c2cc(NC(=O)CCC(F)(F)F)ccc2O[C@H]1CN(C)S(=O)(=O)c1ccc(Cl)cc1` is “inactive”; for `O=c1oc2ccccc2n1Cn1c(=O)oc2ccccc21` it is “inactive”. As for `O=C1NC(=Nc2ccccc2)S/C1=C\C=C\c1ccco1`, the figure is 5.62 µM (active); as for `CC(C)c1ccc(Nc2nnc(SCC(=O)c3nnc(-c4ccccc4)o3)s2)cc1`, 2.82 µM (active); as for `CS(=O)(=O)c1nc(-c2ccc(Br)cc2)cc(-c2ccccc2)c1C#N`, “inactive”.

For the compound `O/N=C/c1ccccc1OCc1ccccc1F`, the Potency result is “inactive”.
